Source: PubChem BioAssay (several laboratories)
PG9 binder – binds the HIV-1 gp120 antibody PG9 | TR-FRET gp120-PG9 antibody binding | inhibition, % at 6.7 µM | 360,000 tested, 0.43% active | AID 624416; in the data active = inhibition above about 8.5%
LEDGF integ inh – blocks HIV-1 LEDGF/p75-dependent DNA integration | inhibition, % at 3.7 µM | TR-FRET IN-LEDGF/p75 DNA integration, Eu/Cy5 | 370,000 tested, 0.64% active;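 active = inhibition above the screen-wide mean plus 3 SD, cut at about 13% in these data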;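 note: signal is the Cy5 over europium emission ratio at 671 and 618 nm; 0% = plate median of compound wells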
UHRF1 MBD2 ctr – blocks human UHRF1 binding to methylated DNA; inhibition, % at 4.4 µM; UHRF1 binding to methylated oligo, TR-FRET; 370,000 tested, 0.75% active; AID 687016; in the data active = inhibition above about 21%;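 note: UHRF1 SRA domain binding a hemimethylated CpG hairpin DNA probe; 0% = median of test compound wells and 100% = reference inhibitor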
Target sequence (Q96T88 whole entry, looked up, the tested form may be a part): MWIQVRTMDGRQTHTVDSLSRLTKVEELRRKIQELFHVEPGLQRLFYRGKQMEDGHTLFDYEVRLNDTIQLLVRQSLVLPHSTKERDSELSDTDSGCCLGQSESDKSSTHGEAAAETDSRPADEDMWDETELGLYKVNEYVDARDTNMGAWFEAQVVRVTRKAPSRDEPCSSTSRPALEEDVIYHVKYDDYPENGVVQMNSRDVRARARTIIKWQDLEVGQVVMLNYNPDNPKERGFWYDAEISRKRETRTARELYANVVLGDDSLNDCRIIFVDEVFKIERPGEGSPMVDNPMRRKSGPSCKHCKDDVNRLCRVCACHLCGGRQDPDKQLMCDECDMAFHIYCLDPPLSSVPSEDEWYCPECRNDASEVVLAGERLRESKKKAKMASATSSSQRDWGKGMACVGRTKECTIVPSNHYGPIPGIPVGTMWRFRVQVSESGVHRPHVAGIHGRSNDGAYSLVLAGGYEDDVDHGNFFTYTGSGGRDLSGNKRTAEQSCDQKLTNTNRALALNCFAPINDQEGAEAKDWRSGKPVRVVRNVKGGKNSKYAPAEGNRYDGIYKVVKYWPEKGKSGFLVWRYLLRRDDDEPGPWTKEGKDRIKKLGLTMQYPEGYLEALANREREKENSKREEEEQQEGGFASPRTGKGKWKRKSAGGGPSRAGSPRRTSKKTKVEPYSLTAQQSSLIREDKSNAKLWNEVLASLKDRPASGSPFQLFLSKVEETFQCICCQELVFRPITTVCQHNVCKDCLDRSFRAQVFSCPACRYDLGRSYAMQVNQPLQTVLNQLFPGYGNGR
rCAG RNA binder – molecules binding r(CAG) RNA repeats. r(CAG) RNA repeat, TO-PRO-1 dye displacement fluorescence. inhibition, % at 3 µM. 370,000 tested, 1.3% active. AID 651821;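 active = inhibition above the plate cutoff, the mean of all test compounds on that plate plus 3 SD, cut at about 35% in these data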;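 note: 0% = DMSO alone and 100% = 100 µM mitoxantrone as full dye displacement; higher means more dye released from RNA so lower well fluorescence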
MBD2 inh – MBD2-methylated oligo binding inhibition; Q9UBB5; TR-FRET, MBD2 binding to methylated oligonucleotide; inhibition, % at 4.4 µM; 370,000 tested, 0.31% active; AID 686964; in the data active = inhibition above about 13%
DNMT1 block – blocks human DNA methyltransferase DNMT1. P26358. DNMT1 molecular beacon, Hinp1I cleavage, fluorescence. inhibition (reported as % activation of signal), % at 10 µM. 360,000 tested, 0.83% active. AID 588458; in the data active = inhibition above about 50%
DNMT1 inh conf – DNMT1 inhibition confirmation, single concentration; 2,300 tested, 8% active; DNMT1 molecular beacon HinP1I cleavage, fluorescence; inhibition, % at 10 µM; shares compounds with DNMT1 block;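 active = average inhibition of at least 30% in the single-concentration confirmation test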
Beacon interf – counter-screen for DNMT1 inhibitors: spectral interference; shares compounds with DNMT1 block; activation (fluorescence interference), % at 10 µM; DNMT1 molecular beacon spectral interference counterscreen, fluorescence 485/520; 2,300 tested, 1% active; AID 602387;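 active = activation of at least 30% at 10 µM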;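 note: DNMT1 catalytic domain with a HinP1I cleavage step and a FAM/dabcyl DNA beacon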
* = called active by the depositor; . = no result shown. This is a sample that favours compounds with a hit; in the whole collection about 3.5% have one here.

SMILES	PG9 binder	LEDGF integ inh	UHRF1 MBD2 ctr	rCAG RNA binder	MBD2 inh	DNMT1 block	DNMT1 inh conf	Beacon interf
C=CCn1c(=NC(=O)C2CCCCC2)sc2cc(NC(C)=O)ccc21	2	7	-1	2	-6	51*	0	-3
COc1ccccc1Cc1c(-c2ccc(OC)c(OC)c2)nc2ccc(Br)cn12	0	-2	5	24	-3	8	.	.
O=C(Nc1cccc(N2CCCC2)c1)c1cccs1	-1	-3	-2	10	-2	59*	3	5
Cc1ccc(OCC(=O)Nc2ccc(-c3nc4ncccc4o3)cc2)c(C)c1	-2	-8	-1	-2	0	55*	4	4
Nc1nnnn1/N=C/c1ccccc1OCc1ccc(Cl)cc1Cl	-1	-1	-6	8	3	52*	7	5
CCCCN1C[C@H](c2ccccc2)[C@@H](CC(=O)NC)C1=O	0	-6	2	2	1	2	.	.
COc1ccc(Cn2c(O)c(C=Nc3ccccc3C(=O)O)c3ccccc3c2=O)cc1	1	-7	-1	23	-3	-5	.	.
COC1OC(c2ccccc2)=C(c2ccc(C(N)=O)cc2)c2ccc(F)cc21 (stereo not given)	-1	-4	13	1	6	.	.	.
Cc1ccc(NC(=O)c2nc[nH]c2C(=O)NCCCNC(=O)c2[nH]cnc2C(=O)Nc2ccc(C)cc2)cc1	.	.	.	.	.	59*	8	0
NC(=S)NN=C1c2cc(Cl)ccc2-c2c1cc(Cl)cc2[N+](=O)[O-]	.	.	.	.	.	51*	2	-7
CSC(=Nc1ccccc1)C(C#N)c1nc2ccccc2[nH]1 (stereo not given)	-3	0	-1	4	1	-5	.	.
O=C(OCC(=O)N1N=C(c2ccc(Cl)cc2)CC1c1ccco1)c1cccnc1 (stereo not given)	5	1	4	24	5	81*	3	3
N#Cc1ccc(-c2nc3ccc(Br)cn3c2Cc2cccc(F)c2)cc1	4	-4	1	22	3	1	.	.
O=c1cc(CCl)nc2sc3ccccc3n12	0	-5	6	10	8	62*	3	-2
O=C(Nc1ccc2oc(-c3ccccc3F)nc2c1)c1cncc(Br)c1	2	-1	1	5	8	62*	2	2
CCCOc1ccc(C2NC(=O)CCC2[N+](=O)[O-])cc1 (stereo not given)	-2	0	0	2	-2	3	.	.
O=C(N/N=C/C=C/c1ccccc1)c1cc2c(ccc3ccccc32)o1	1	-8	-3	3	2	94*	6	2
CCc1cccc(CC)c1-n1c(SCC(=O)c2c(N)n(C)c(=O)n(C)c2=O)nnc1-c1cccnc1	0	1	1	1	-4	59*	0	-3
COc1ccc(-n2ncc(C(C)NS(=O)(=O)c3ccc(C)s3)c2C)cc1 (stereo not given)	-2	2	1	-3	-1	-1	.	.
Cc1cc2cc(C)c3nnc(SCC(=O)Nc4ccc(S(=O)(=O)N5CCCCC5)cc4)n3c2cc1C	3	0	-1	11	6	56*	2	0
CN(CC(=O)NC(=O)NCc1ccco1)Cc1nc2ccccc2c(=O)[nH]1	2	2	5	3	3	70*	4	2
CC(C)CC(=O)Nc1c2c(nn1-c1ccc([N+](=O)[O-])cc1)CS(=O)(=O)C2	-1	-3	-3	-2	1	0	.	.
